Inconclusive results are not listed. Entries that show only a call come without a potency. Activity calls are given as the source filed them. Calls follow the shape of the dose curve; as a rule, active = well fitted activation curve with a large enough effect; inconclusive = small, poorly fitted or top-dose-only effect; inactive = flat fitted curve, though single readings scatter.

This assay in a line: qHTS assay to identify small molecule phospholipidosis (PLD) inducers (AID 1259344). To be noted: HepG2 phospholipidosis, LipidTOX Red imaging, 24 h; series mostly up to 38.3 µM. The gist of the method:
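Fluorescent phospholipid staining (LipidTOX Red) measured by automated microscopy in fixed HepG2 cells after 24 h treatment; nuclei counterstained with Hoechst 33342; amiodarone as reference inducer.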
For orientation: qHTS replaces the single test concentration by a dilution series.
With `CC1CCCCN1CCCOC(=O)c1ccccc1` (centres undefined), the Potency entry was “inactive”. As to `CCOc1ccc(S(=O)(=O)O)c2cccnc12`, the Potency entry was “inactive”. Same read-out and setting: the result for `CS(=O)(=O)c1ccc([C@@H](O)[C@@H](COC(=O)CN)NC(=O)C(Cl)Cl)cc1` reads “inactive”; that for `c1ccc(-n2cnnn2)cc1`, “inactive”; that for `CC(CNC(=O)c1cccnc1)NC(=O)c1cccnc1` (centres undefined), “inactive”. The same measure, in the same setting: next, `O=C(O)Cc1nn(Cc2ccc(Br)cc2F)c(=O)c2ccccc12`: “inactive”. Consider `CCN(CC)CCn1c(=O)c(Cc2ccc(OC)cc2)nc2ccccc21`, for which the PLD induction is 1.39% [at 7.66 µM] (inactive). Turning to `Cc1cc(-c2ccc(N=Nc3ccc4c(S(=O)(=O)O)cc(S(=O)(=O)O)c(N)c4c3O)c(C)c2)ccc1N=Nc1ccc2c(S(=O)(=O)O)cc(S(=O)(=O)O)c(N)c2c1O`, the Potency entry was “inactive”. `CC[N+](CC)(CC)CCC(O)(c1ccccc1)C1CCCCC1` (centres undefined): the Potency entry was “inactive”.

Regarding `O=C(O)/C=C/C(=O)Nc1ccc(S(=O)(=O)Nc2nccs2)cc1`, the Potency entry is “inactive”. On the same count and under the same terms, the result for `CN(C)CCc1c[nH]c2ccc(Cn3cncn3)cc12` reads “inactive”; that for `Nc1nc(/C(=C/CC(=O)O)C(=O)N[C@@H]2C(=O)N3C(C(=O)O)=CCS[C@H]23)cs1`, “inactive”. Same read-out and setting: next, `CCC1OC(=O)C[C@@H](O)[C@H](C)[C@@H](O[C@@H]2O[C@H](C)C[C@H](N(C)C)[C@H]2O)[C@@H](CC=O)C[C@@H](C)C(=O)/C=C/[C@]2(C)OC2C1C` (some centres undefined): “inactive”; `O=C1c2c(O)cccc2[C@H]([C@@H]2O[C@H](CO)[C@@H](O)[C@H](O)[C@H]2O)c2cc(CO)cc(O)c21`: “inactive”; `O=C1CCC(c2ccc(-n3ccnc3)cc2)=NN1`: “inactive”. With `CCCOC(=O)c1ccccc1O`, the Potency result was “inactive”. Regarding `C[C@H](NCCc1ccc(O)cc1)[C@H](O)c1ccc(O)cc1`, the Potency result is “inactive”. Still for that read-out and setting: next, `CCN(CC)CC#CCOC(=O)C(O)(c1ccccc1)C1CCCCC1` (centres undefined): “inactive”. In the case of `CC[C@@H](C)[C@H](N)C(=O)O`, the Potency entry is “inactive”. Same read-out and setting: next, `NC(=O)[C@@H]1C[C@]2(NC(=O)NC2=O)c2cc(F)ccc2O1`: “inactive”; `CCN1\C(=C/C=C/C=C/c2sc3ccccc3[n+]2CC)Sc2ccccc21`: “inactive”; `NC(N)=NCCCCN=C(N)N`: “inactive”. Same read-out and setting: next, `Cc1cccc(C)c1NC(=O)C1CCCCN1C` (centres undefined): “inactive”. Still for that read-out and setting: next, `OCC1(CO)COC(C(Cl)(Cl)Cl)OC1`: “inactive”.

The values are drawn from PubChem BioAssay (Tox21).
